# Data: PMC5540273 (PLoS ONE, 2017)
# Tests used:
# Settings in all cases: concentration: 1 μM, replicates: in singlicate; n = 1
# [1] = tested on: STK36
# [2] = tested on: STK39
# [3] = tested on: SYK
# [4] = tested on: SgK110
# [5] = tested on: T1, TAK1
# T1 construct: gene MAP3K7
# [6] = tested on: TAOK1
# [7] = tested on: TAOK2
# [8] = tested on: TAOK3
# [9] = tested on: TBK1
# [10] = tested on: TEC
# [11] = tested on: TESK1
# [12] = tested on: TGFBR1
# [13] = tested on: TGFBR2
# [14] = tested on: TIE1
# [15] = tested on: T2, TIE2
# T2 construct: gene TEK
# [16] = tested on: TLK1
# [17] = tested on: TLK2
# [18] = tested on: TNIK
# [19] = tested on: TNK1
# [20] = tested on: TNK2
# 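Further: KINOMEscan kinase panel screen.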
Compound,%Inh [1],%Inh [2],%Inh [3],%Inh [4],%Inh [5],%Inh [6],%Inh [7],%Inh [8],%Inh [9],%Inh [10],%Inh [11],%Inh [12],%Inh [13],%Inh [14],%Inh [15],%Inh [16],%Inh [17],%Inh [18],%Inh [19],%Inh [20]
CCn1c(-c2nonc2N)nc2c(C#CC(C)(C)O)ncc(OCCCCN)c21.O=C(O)C(F)(F)F.O=C(O)C(F)(F)F [GSK507274],0%,11%,4%,0%,0%,40%,8%,0%,31%,0%,57%,0%,0%,5%,44%,0%,0%,0%,0%,11%
COc1cccc(C2=C(Nc3ccc(Cl)c(C(=O)O)c3)C(=O)NC2=O)c1 [SB-390769],0%,13%,34%,57%,0%,100%,100%,100%,100%,0%,20%,0%,6%,25%,17%,5%,0%,0%,0%,17%
O=C(Nc1cccc(-c2nn3ccccc3c2-c2ccnc(Nc3cccc(F)c3)n2)c1)c1c(F)ccc(F)c1Cl [GSK357952],99.3%,35%,16%,0%,0%,33%,0%,34%,3%,60%,0%,2%,19%,48%,22%,0%,0%,0%,91.6%,21%
CCn1c(-c2nonc2N)nc2c(C#CC(C)(C)O)nc(OC[C@H](N)c3ccccc3)cc21 [GSK943949],0%,5%,2%,0%,18%,64%,27%,3%,0%,0%,0%,9%,0%,0%,0%,2%,0%,4%,0%,8%
COc1cc(Nc2nccc(-c3c(-c4cccc(NC(=O)c5c(F)cccc5F)c4)nn4ncccc34)n2)cc(OC)c1OC [GSK327238],100%,13%,74%,69%,15%,58%,39%,63%,12%,95.2%,51%,1%,11%,90.6%,96.9%,42%,12%,80%,100%,69%
COc1cc(Nc2nccc(N3CCC(NC(=O)Nc4cccc(C(C)=O)c4)C3)n2)cc(OC)c1OC (centres unmarked) [GSK1379753],30%,0%,28%,0%,0%,0%,0%,0%,28%,0%,1%,0%,0%,27%,1%,0%,0%,0%,21%,19%
COc1cc2c(cc1OCCN1CCNCC1)ncc1c3ccc(C#N)cc3[nH]c21,6%,33%,0%,0%,95.1%,0%,4%,2%,81%,0%,2%,20%,0%,1%,5%,25%,0%,76%,4%,0%
O=C(Nc1ccccc1F)NC1CCN(c2ccnc(Nc3ccc(F)cc3)n2)CC1 [GSK1379800],0%,0%,0%,0%,0%,0%,0%,0%,8%,0%,17%,36%,0%,6%,7%,0%,0%,0%,0%,15%
Cc1occc1-c1ncc(OC[C@@H](N)Cc2c[nH]c3ccccc23)cc1-c1ccc2[nH]nc(C)c2c1.O=C(O)C(F)(F)F [GSK682037],0%,15%,0%,0%,97.9%,97.7%,36%,83%,0%,0%,19%,0%,0%,18%,0%,0%,0%,97.2%,15%,0%
Cc1ccc(C(=O)N2CC[C@@H](O)C2)cc1-n1c(C)cc(OCc2ccc(F)cc2F)c(Br)c1=O,0%,0%,7%,0%,0%,31%,57%,0%,1%,0%,0%,16%,0%,0%,20%,13%,0%,0%,0%,0%
COc1ccc(Nc2nccc(N3CCC(NC(=O)Nc4cccc(OC)c4)C3)n2)cc1 (centres unmarked) [GSK1379742],0%,5%,25%,0%,0%,0%,0%,0%,6%,1%,36%,0%,9%,0%,0%,0%,0%,0%,0%,12%
COC(=O)Nc1nc2cc(Oc3ccc(NC(=O)Nc4cc(C(F)(F)F)ccc4F)cn3)ccc2[nH]1.Cl.Cl [GW681170],0%,3%,16%,0%,79%,0%,0%,0%,19%,0%,10%,0%,0%,93.1%,98.6%,11%,0%,0%,0%,0%
CCc1ccc(-c2ccc3c(c2)-c2c(cnn2C)S(=O)(=O)N3C)cc1,0%,0%,0%,0%,4%,0%,0%,0%,8%,0%,3%,0%,2%,33%,0%,0%,0%,8%,0%,0%
CSc1cccc2c(-c3ccncn3)c(-c3ccc(F)cc3)nn12 [GW514786],38%,10%,42%,0%,9%,0%,0%,0%,8%,0%,31%,28%,24%,6%,0%,0%,0%,0%,8%,6%
Clc1ccc(-c2nn3ncccc3c2-c2ccnc(Nc3ccc4c(c3)OCCO4)n2)cc1 [GW829116],79%,0%,0%,11%,0%,0%,19%,0%,19%,0%,11%,46%,23%,24%,0%,0%,0%,31%,46%,0%
O=C(O)C(F)(F)F.O=C(O)C(F)(F)F.O=c1[nH]ccc2nc(N[C@@H]3CCCNC3)nc(Nc3ccc(S(=O)(=O)N4CCOCC4)cc3)c12 [GSK2177277],26%,90.6%,93.1%,95%,99.9%,99.8%,82%,99.5%,90%,38%,0%,32%,0%,66%,0%,94.3%,98.2%,99.5%,73%,26%
Cn1cc(-c2ccc3c(c2)CCN3C(=O)Cc2cccc(Cl)c2)c2c(N)ncnc21 [GSK2606590],0%,9%,38%,0%,42%,0%,0%,0%,27%,4%,52%,0%,0%,92.3%,45%,0%,0%,7%,11%,0%

Compound,%Inh [1],%Inh [2],%Inh [3],%Inh [4],%Inh [5],%Inh [6],%Inh [7],%Inh [8],%Inh [9],%Inh [10],%Inh [11],%Inh [12],%Inh [13],%Inh [14],%Inh [15],%Inh [16],%Inh [17],%Inh [18],%Inh [19],%Inh [20]
Nc1ncc(-c2ccc3nccc(-c4ccncc4)c3c2)cc1S(=O)(=O)N1CCOCC1 [GSK1627798],0%,0%,12%,0%,0%,0%,0%,0%,10%,9%,2%,0%,5%,3%,0%,0%,0%,0%,0%,11%
NCCCC(NC(=O)c1cc(Br)c(-c2ccnc3[nH]ccc23)s1)c1ccccc1.O=C(O)C(F)(F)F.O=C(O)C(F)(F)F (centres unmarked) [GSK1287544],0%,0%,0%,58%,0%,34%,0%,0%,0%,0%,16%,0%,0%,73%,15%,0%,0%,3%,0%,0%
COC(=O)Nc1nc2ccc(Oc3ccc(NC(=O)Nc4cc(C(F)(F)F)ccc4F)cc3)cc2n1C.Cl [GW692089],22%,0%,52%,0%,38%,0%,0%,0%,0%,0%,0%,7%,0%,97%,97.3%,0%,33%,10%,0%,0%
c1ccc(-c2cnc3nccnn23)cc1 [AH20685],0%,0%,26%,0%,0%,0%,0%,0%,0%,0%,0%,0%,0%,0%,0%,0%,0%,0%,9%,0%
CN(C)S(=O)(=O)c1cc(-c2ccc3nccc(-c4cccc(S(N)(=O)=O)c4)c3c2)cnc1N [GSK1669921],0%,0%,0%,0%,0%,18%,0%,7%,2%,12%,0%,0%,0%,26%,0%,0%,0%,13%,42%,9%
O=C(Nc1cccc(-c2nn3ccccc3c2-c2ccnc(Nc3cccc(C(F)(F)F)c3)n2)c1)c1c(F)cccc1F [GSK292658],97.8%,0%,37%,68%,0%,27%,3%,30%,8%,83%,0%,6%,0%,31%,0%,0%,0%,0%,75%,22%
Cc1ccc(C)c(NC(=O)NC2CCN(c3ccnc(Nc4ccc(F)cc4)n3)C2)c1 (centres unmarked) [GSK1379720],5%,10%,16%,11%,0%,0%,0%,0%,0%,2%,28%,12%,0%,0%,0%,0%,0%,0%,0%,21%
Nc1ncnc2c1nc(-c1ccccc1)n2-c1ccccc1 [SKF-97293],7%,0%,6%,0%,35%,38%,6%,25%,24%,8%,19%,9%,4%,9%,11%,0%,19%,0%,8%,0%
CCS(=O)(=O)c1ccc(OC)c(Nc2nccc(-c3c(-c4cccc(NC(=O)c5c(F)cccc5F)c4)nn4ncccc34)n2)c1 [GSK326180],99.7%,16%,4%,0%,0%,0%,0%,0%,21%,4%,2%,22%,0%,47%,37%,3%,0%,0%,85%,48%
O=C(Nc1n[nH]c2cc(-c3ccoc3)ccc12)C1CC1 [SB-738481],13%,1%,2%,0%,2%,65%,27%,15%,15%,0%,0%,0%,0%,0%,5%,7%,0%,42%,0%,0%
Cn1cc(-c2[nH]c3cc(NC(=O)[C@H](N)C4CCCCC4)cc4c3c2C=NNC4=O)cn1,0%,59%,55%,92.1%,52%,0%,0%,0%,82%,43%,15%,0%,66%,83%,42%,8%,1%,91.9%,68%,48%
COc1cc(Nc2ncc3c(C)nc(-c4cc5ccccc5[nH]4)n3n2)cc(OC)c1OC [GW869516],6%,0%,53%,0%,48%,0%,0%,0%,58%,0%,1%,14%,0%,46%,32%,0%,0%,47%,49%,17%
O=C(Nc1cccc(Oc2ccc3nc(NC(=O)C4CC4)cn3n2)c1)c1ccccc1C(F)(F)F,4%,11%,0%,0%,0%,0%,34%,0%,39%,5%,17%,9%,0%,16%,14%,0%,3%,9%,55%,4%
Cn1cc(-c2ccc3c(c2)CCN3C(=O)Cc2cccc(F)c2)c2c(N)ncnc21 [GSK2603358],0%,12%,18%,0%,30%,0%,0%,0%,19%,8%,39%,0%,0%,89%,48%,0%,0%,0%,0%,3%
CNC(=O)c1ccccc1Nc1nc(Nc2ccc(N3CCOCC3)cc2)ncc1Cl.Cl [GSK1576028],85%,54%,87%,90.5%,96.1%,98.8%,83%,94.2%,93.1%,99%,26%,93%,0%,100%,97.9%,52%,57%,76%,100%,98.2%
Cc1cccc(NC(=O)Nc2ccc(Oc3ncnc4ccn(C)c34)cc2)c1,0%,0%,0%,0%,0%,0%,20%,0%,6%,0%,0%,0%,0%,59%,2%,0%,0%,8%,0%,5%
O=c1[nH]cc(-c2ccc(N3CCOCC3)cc2)c2sc(-c3cn[nH]c3)cc12 [GSK2276055],0%,3%,0%,0%,53%,68%,5%,21%,25%,0%,55%,0%,0%,0%,0%,25%,19%,10%,0%,0%
